# Source: PubChem BioAssay (National Center for Advancing Translational Sciences (NCATS))
# Compounds with a hit are over-represented: about 11% of the library has one in this group of screens.
# IMPase Li inh: IMPase inhibition in cells with lithium potentiation | 210,000 tested, 0.35% active | CHO-M1 cells, IP1 TR-FRET (IP-One), carbachol + lithium | Potency, µM (doses to about 59.4 µM), for the others: at the highest dose activity, negative = IMPase inhibition, usual class: inhibitors; active = well fitted curve in the direction sought with a large enough effect; inconclusive = small, poorly fitted or top-dose-only effect, or another doubt; inactive = no such curve, though single readings can be large; an effect the other way counts as inactive or inconclusive;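 note: IP1 builds up when IMPase is blocked and the TR-FRET signal falls; potency is the fitted concentration of half-maximal effect; plate controls were basal vehicle for no effect and high inhibitor control for full effect; nearly all actives have a fitted effect of over 50% in size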
#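 CHO cells stably expressing M1 receptor (2000/well, cultured 16–30 h) treated 30 min at 37C with compound plus low lithium. Cytosolic IP1 by TR-FRET (665/620 ratio and 620 channel) after 10 min lysis; AC50 by Hill fit.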
# ALOX12 inhib: inhibitors of human 12-lipoxygenase (ALOX12); P18054; purified 12-hLO, xylenol orange hydroperoxide absorbance; Potency, µM (series often up to 57.1 µM), inactives show top-dose activity change, negative = inhibition, usual class: inhibitors; 150,000 tested, 0.12% active; AID 1452; active = well fitted curve in the direction sought with a large enough effect; inconclusive = small, poorly fitted or top-dose-only effect, or another doubt; inactive = no such curve, though single readings can be large; an effect the other way counts as inactive or inconclusive; note: potency is the fitted concentration of half-maximal effect; nearly all actives have a fitted effect of over 55% in size
#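 Hydroperoxide formation by human 12-lipoxygenase from 40 uM arachidonic acid was followed colorimetrically via ferric-xylenol orange complex, using the 573/405 nm absorbance ratio. Enzyme concentration was 150 nM, with 30 min reaction at room temperature.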
# PNC assembly inh: perinucleolar compartment assembly inhibition; PC3M PTB-GFP, PNC prevalence imaging, 16 h; active compounds read low; activity change (PNC), negative = inhibition, % at 10 µM; 140,000 tested, 3.1% active;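 active = readout at or below -70, meaning at least 70% loss of cells showing the perinucleolar compartment, a nuclear body marking cancer cells; inconclusive = readout between -30 and a set limit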;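 note: plate controls were DMSO wells for no effect and camptothecin positive control wells for full effect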
#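 Read-out is percentage of cells bearing a perinucleolar compartment, from automated 20x imaging of fixed, Hoechst-stained PC3M PTB-GFP cells. Cells were seeded 4 h, then exposed 16 h to compound (23 nl of library stock) in duplicate plates.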
# HPGD inh: blocks human HPGD enzyme activity; P15428; purified HPGD, NADH fluorescence kinetic, PGE2 substrate; Potency, µM, inactives show at the highest dose activity change, negative = inhibition, most hits filed as inhibitors; 150,000 tested, 4.3% active; AID 894; note: potency is the fitted concentration of half-maximal effect
# Target sequence (P15428 whole entry, looked up): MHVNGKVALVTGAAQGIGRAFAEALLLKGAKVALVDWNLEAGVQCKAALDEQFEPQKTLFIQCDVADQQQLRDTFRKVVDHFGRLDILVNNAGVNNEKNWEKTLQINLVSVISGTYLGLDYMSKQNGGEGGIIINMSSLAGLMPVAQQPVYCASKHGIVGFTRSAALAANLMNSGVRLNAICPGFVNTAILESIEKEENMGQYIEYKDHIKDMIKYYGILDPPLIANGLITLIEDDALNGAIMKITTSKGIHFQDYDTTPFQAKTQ
#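 NADH formation kinetics: reaction with 30 uM PGE2 and 1 mM NAD+ (final), 20 nM enzyme, Tris-HCl pH 8 with Tween 20, after 15 min compound preincubation at room temperature. Fluorescence change, last versus first of five reads.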
# ALDH1A1 block: blocks purified human ALDH1A1 activity | Purified ALDH1A1, NADH fluorescence, propionaldehyde substrate | Potency, µM (series often up to 75.3 µM), without a hit: at the highest dose activity, negative = inhibition, most hits filed as inhibitors | 220,000 tested, 7.3% active | AID 1030;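 note: potency is the fitted concentration of half-maximal effect; plate controls were no enzyme wells and a reference inhibitor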
# IMPase cell inh: membrane-permeable compound that blocks inositol monophosphatase. CHO-M1 cells, IP1 accumulation, HTRF TR-FRET ratio. inhibition (IP1 accumulation), % at 46.1 µM. 120,000 tested, under 10 active. AID 901; active = well fitted curve in the direction sought with a large enough effect in the signal ratio, not every such curve was filed as active; inconclusive = small, poorly fitted or top-dose-only effect, or a change in a side signal; inactive = no such curve, though single readings can be large or run the other way; the % refers to the signal ratio;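 note: cells stimulated with carbachol in lithium chloride buffer; plate controls were DMSO basal wells for no effect and reference inhibitor wells for full effect; higher means more IMPase inhibition seen as more IP1 and lower FRET ratio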
# Target sequence (P97697 whole entry, looked up): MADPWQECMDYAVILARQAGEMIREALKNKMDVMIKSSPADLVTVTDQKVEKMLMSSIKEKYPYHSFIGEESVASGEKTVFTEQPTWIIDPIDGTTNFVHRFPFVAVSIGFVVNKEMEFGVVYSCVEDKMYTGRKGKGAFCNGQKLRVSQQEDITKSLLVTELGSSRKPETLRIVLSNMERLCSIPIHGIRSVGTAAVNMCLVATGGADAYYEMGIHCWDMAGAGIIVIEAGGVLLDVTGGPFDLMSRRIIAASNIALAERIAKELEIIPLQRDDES
#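 Carbachol-driven Gq signalling in CHO-M1 cells (2000/well) generates IP1. Compounds that block IMPase raise IP1 and so reduce the FRET signal from Eu-anti-IP1 and d2-IP1 after a 10 min room-temperature lysis.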
# Starred values were filed as active, the others as inactive; ? = inconclusive; / = not tested or not shown; ! = not active in a repeat; [ ] = dose if it differs, or a comment. Unless noted, calls come from the whole dose curve; as a rule, active = well fitted inhibition curve with a large enough effect (not every such curve was filed as active); inconclusive = small, poorly fitted or top-dose-only effect, or another doubt; inactive = no such curve, though single readings can be large or run the other way. Unless noted, % is set by controls: 0 for no effect and ±100 for the full control effect.
SMILES,IMPase Li inh,ALOX12 inhib,PNC assembly inh,HPGD inh,ALDH1A1 block,IMPase cell inh
COc1ccc(N=C2NC(=O)/C(=C\C=C\c3ccco3)S2)cc1,-4%,/,/,/,11µM*,/
COCCn1c(=O)cnc2cnc(N(C)C)nc21,7%,/,/,/,-2%,/
O=C(O)/C(=C\c1ccc(O)cc1)c1cccc2ccccc12,-1%,-3%[11.4 µM],/,1%,7%[13.5 µM],/
O=C(O)CN1C(=O)C2C3CC(C2C1=O)C1C(c2ccccc2)c2sc(=O)[nH]c2SC31 (stereo unspecified),-2%,-2%,-3,-2%,9%,/
Cc1ccc(C)c(-n2nnnc2SCC(=O)NNC(=O)c2ccco2)c1,-3%,/,/,/,8.9µM*,/
Brc1ccc(-c2noc(COc3ccc4c(c3)CCC4)n2)o1,31%[38.3 µM],-13%,-80*,-16%,-7%,-10
Nn1cnnc1N/N=C\c1ccc(-c2ccccc2[N+](=O)[O-])o1,13%,0%,?,-22%,25µM*,6
COc1ccc(C(=O)Nn2cc3c(c2-c2ccccc2)c(=O)n(C)c(=O)n3C)cc1,26%[38.3 µM],-10%,5,1%,?,10
CC(/C=C/C(=O)NO)=C\[C@@H](C)C(=O)c1ccc(N(C)C)cc1,23%,1%[0.00818 µM],/,-22%,28µM*!,/
CCOC(=O)CNC(=O)CSc1ccc2nnc(-c3ccc(F)cc3)n2n1,9%,/,/,/,?,/
O=C(CSc1nc2ccccc2s1)Nc1cc(S(=O)(=O)N2CCOCC2)ccc1Cl,1%,-4%,-1,-31%,22µM*,14
COCCN1C(=O)c2ccc(C(=O)Nc3nccs3)cc2C1=O,5%[38.3 µM],-4%,-111*,-9%,?,-4
COc1ccc(OCCSc2nc3ccccc3n2CC(=O)O)cc1,19%[38.3 µM],-5%,?,-4%,5%,-5
Cc1ccc(S(=O)(=O)NNC(=O)C2CCN(Cc3ccccc3)CC2)cc1,22%,-2%,-100*,-8%,8%,16
CCC(C)c1ccc(S(=O)(=O)N2CCN(C(C)CC(=O)O)CC2)cc1 (stereo unspecified),-6%,/,/,/,?,/
Cc1cc(NC(=O)c2cc(C(C)C)on2)no1,-7%[38.3 µM],3%,43,2%,17%,-1
CN(Cc1ccco1)c1ncnc2ccc(-c3ccccc3C(F)(F)F)cc12,20%,/,/,/,-9%,/
O=C(CCCCCN1C(=O)C2C3C=CC(C3)C2C1=O)Nc1nccs1 (stereo unspecified),-7%[38.3 µM],0%,11,-8%,?,10
COc1ccccc1NS(=O)(=O)c1cc(N)ccc1N1CCCCC1,-3%,/,/,/,3.2µM*,/
NC(=O)Cc1nc(-c2ccc(Br)cc2)cs1,-2%,-3%,44,-11%,10%,/
Cc1cccc(-n2c(-c3csc4ccccc34)n[nH]c2=S)c1,-1%,-7%,-1,14µM*,?,/
Cc1nc(NCC2CCCO2)c2nnn(Cc3ccccc3)c2n1 (stereo unspecified),2%[38.3 µM],-3%,15,-27%,22µM*,1
O=C(/C=C/NNC(=O)c1ccc(Br)cc1)c1ccccc1,-2%[38.3 µM],?,-4,-20%,10µM*,7
Cc1ccc(C)n1NC(=O)c1ccccc1,-1%[38.3 µM],-2%,-14,-3%,0%,6
CCCCCC1=C2CNC(CCC)(C(=O)OC)C=C2C(C)C1=O (stereo unspecified),13%,-7%,/,-22%,28µM*,/
SMILES,IMPase Li inh,ALOX12 inhib,PNC assembly inh,HPGD inh,ALDH1A1 block,IMPase cell inh
N#CCCCS(=O)(=O)c1nnnn1-c1ccc(F)cc1Br,8%,/,/,-10%,18µM*,/
CC(C)=CCC1=C(O)[C@](O)(CC=C(C)C)C(=O)C(C(=O)CC(C)C)=C1O,-3%,/,/,-14%,-7%,/
O=C(NC1CCCC1)c1nc2c(nnn2Cc2cccc(Cl)c2)c(=O)[nH]1,-9%[38.3 µM],-11%,9,2.5µM*,-4%,0
CC(=O)Nc1ccc(C(=O)Cn2nnc3ccccc3c2=O)cc1,-2%[38.3 µM],-8%,?,-8%,8.9µM*,?
COc1cccc(Nc2ncc3nc(CCc4ccccc4)c(=O)n(C[C@H]4CCCO4)c3n2)c1,16%,-6%,/,?,25µM*,/
Cc1cccc(NC(=S)NNC(=O)Cc2ccccc2)c1,13%,-1%,15,-18%,40µM*,2
COCC(=O)N1CCC2(CC1)CCN(C(=O)Nc1cccc(C#N)c1)CC2,-7%,-1%,/,-6%,16%,/
COc1ccccc1C1CC(=O)Nc2cc3c(cc21)OCCO3 (stereo unspecified),45%[38.3 µM],-1%,-101*,32µM*,?,3
Cc1cccc(-n2c(=S)[nH]c3c(oc4ccccc43)c2=O)c1,8.9µM*,-1%,0,-11%,?,/
COc1cccc(N/C(SCc2ccccc2C)=C(/C#N)C(=O)NCc2cccs2)c1,14%,-2%,-22,-15%,-3%,12
CC(=O)c1ccc(-c2cccc(-c3cc(=O)oc4ccc(C(C)(C)C)cc34)c2)cc1,15%,1%[0.00818 µM],/,-19%,6%,/
O=C(O)CCc1cc(I)c(O)c(I)c1,11%,/,/,/,4%,/
Nc1nnc(CSCc2ccc(F)cc2)s1,-3%[38.3 µM],-8%,?,22µM*,10µM*,3
O=C(NCc1ccco1)c1ccc(S(=O)(=O)N2CCCCC2)cc1,7%,/,/,/,-8%,/
CN(C)Cc1ccccc1-c1cc(N(C)Cc2ccco2)ncn1,-1%,/,/,/,?,/
Cc1ccc(N2C(=O)[C@@H]3C(C(=O)C(c4ccccc4)c4ccccc4)=NN[C@@H]3C2=O)cc1,-9%,-5%,?,-14%,22µM*,-10
CC(C)CNC(=O)c1cc([N+](=O)[O-])ccc1N1CCCCC1,12%,-3%,50,-9%,0%,/
CC(=O)c1cccc(NC(=O)C(OC(=O)c2cccc(S(=O)(=O)N(C)c3ccccc3)c2)c2ccccc2)c1 (stereo unspecified),4%,-4%,35,-5%,4%,/
COc1ccc(/C=C2/N=C(SCC(=O)Nc3cc(C)on3)N(c3ccccc3)C2=O)cc1,-14%,0%,3,27%,6%,-8
C/C=C/c1ccc(OCC(=O)O)c(OC)c1,/,/,/,/,-5%,/
C=CCOc1nc2c(c(=O)n(C)c(=O)n2C)n1C,22%[38.3 µM],0%,-1,-10%,9%,-4
O=C(OCc1cccc(F)c1)c1ccc2c(c1)-c1ccccc1C2=O,24%[38.3 µM],-3%,-18,-5%,8%,1
Cn1nc(C(=O)NCc2ccco2)c2ccccc2c1=O,5%,-1%,17,-17%,13µM*,/
COCC(=O)N1CCC2(CCCN(Cc3ccccc3)C2)CC1,33%,-2%,/,0%,3%,/
